Data taken from the antibiotic and cytotoxicity screens of Wong et al. (2023).
Among all 39,000 compounds or so, about 3,300 (8.5%) were called active. The sample holds actives, similar compounds and a random draw of the others, so the mix is not that of the screen.

tested on: HepG2; test: cytotoxicity call (relative viability < 0.9); conditions: 10 µM

Compound | cytotoxicity call
COc1cc(OC)cc(C(=O)Nc2nc(-c3ccc4c(c3)CCN4C(=O)CN3CCOCC3)cs2)c1 | inactive
O=C(O)c1cc(O)c(O)c(O)c1 | inactive
O=c1nc(NCCN2CCOCC2)cn[nH]1 | inactive
C[C@H](CO)N1C[C@H](C)[C@H](CN(C)Cc2ccccc2)OCCCC[C@H](C)Oc2ccc(NC(=O)Nc3ccc(F)cc3)cc2C1=O | active
C[C@H](CO)N1C[C@H](C)[C@H](CN(C)Cc2ccc(C(=O)O)cc2)Oc2ccc(NS(C)(=O)=O)cc2C1=O | inactive
CC(C)NC(=O)N(C)C[C@H]1Oc2ccc(NC(=O)Nc3ccc4c(c3)OCO4)cc2C(=O)N([C@@H](C)CO)C[C@H]1C | inactive
COc1ccc2c3c([nH]c2c1)[C@@H](CO)N(CC1CCCCC1)C[C@]13CN(C1)C(=O)Nc1cccc(c1)F | inactive
CC(C)CC#Cc1ccc2c(c1)O[C@H](CN(C)C(=O)Cc1ccncc1)[C@H](C)CN([C@@H](C)CO)S2(=O)=O | inactive
O=C(O)c1cn(-c2ccccc2)nn1 | inactive
Cc1ccc(S(=O)(=O)N(C)C[C@@H]2OCCCC[C@H](C)Oc3ccc(NS(C)(=O)=O)cc3C(=O)N([C@@H](C)CO)C[C@H]2C)cc1 | inactive
CNC[C@H]1OCCCC[C@H](C)Oc2ccc(NC(=O)c3ccncc3)cc2C(=O)N([C@@H](C)CO)C[C@@H]1C | inactive
COc1cccc(NC(=O)N(C)C[C@H]2Oc3ncc(C#Cc4ccncc4)cc3C(=O)N([C@H](C)CO)C[C@@H]2C)c1 | inactive
C[C@@H]1CCCCO[C@H](CN(C)C(=O)Nc2cccc3ccccc23)[C@H](C)CN([C@@H](C)CO)C(=O)c2cc(NC(=O)C3CCCCC3)ccc2O1 | inactive
C[C@@H]1CN([C@@H](C)CO)C(=O)c2c(c3ccccc3n2C)-c2ccccc2CO[C@H]1CN(C)C(=O)Nc1ccc(-c2ccccc2)cc1 | inactive
COc1ccc(NC(=O)Nc2ccc3c(c2)C(=O)N([C@@H](C)CO)C[C@@H](C)[C@H](CN(C)S(=O)(=O)c2ccc(C)cc2)OCCCC[C@@H](C)O3)cc1 | inactive
CN(C)CCOc1ccc(CN)cc1 | inactive
Cn1cc(S(=O)(=O)N2CCN(Cc3ccccc3)CC2)c(=O)n(C)c1=O | inactive
C[C@@H]1CCCCO[C@H](CN(C)S(=O)(=O)c2ccc(F)cc2)[C@@H](C)CN([C@@H](C)CO)C(=O)c2cc(NC(=O)C3CCCCC3)ccc2O1 | inactive
COc1cc(C(=O)OCCN2CCN(CCOC(=O)c3cc(OC)c(OC)c(OC)c3)CC2)cc(OC)c1OC | inactive
COc1ccc(OCCN2CCC(C(=O)N[C@@H](c3ccc(F)cc3)c3ccc4ccccc4n3)CC2)cc1 | active
C[C@H]1CN([C@@H](C)CO)C(=O)Cc2cc(NC(=O)Nc3ccc4c(c3)OCO4)ccc2O[C@@H]1CN(C)Cc1ccc(Cl)c(Cl)c1 | inactive
C[C@@H]1CCCCO[C@@H](CN(C)Cc2ccccc2)[C@H](C)CN([C@@H](C)CO)C(=O)c2cc(NC(=O)CCC(F)(F)F)ccc2O1 | inactive
Cc1c2oc3c(C)ccc(C(=O)N[C@@H]4C(=O)N[C@H](C(C)C)C(=O)N5CCC[C@H]5C(=O)N(C)CC(=O)N(C)[C@@H](C(C)C)C(=O)O[C@@H]4C)c3nc-2c(C(=O)N[C@@H]2C(=O)N[C@H](C(C)C)C(=O)N3CCC[C@H]3C(=O)N(C)CC(=O)N(C)[C@@H](C(C)C)C(=O)O[C@@H]2C)c(N)c1=O | active
O=C1OCC=C[C@H]2O[C@@]34C=CCN(c5ccc6ccccc6c5)C(=O)[C@H]3N(CCCCCO)C(=O)[C@@H]4[C@@H]12 | inactive
C[C@@H]1CN([C@H](C)CO)S(=O)(=O)c2ccc(-c3ccc(F)cc3)cc2O[C@H]1CN(C)S(C)(=O)=O | inactive

Compound | cytotoxicity call
C[C@@H]1CN([C@@H](C)CO)C(=O)c2cc(NC(=O)Nc3ccccc3)ccc2O[C@@H]1CN(C)Cc1ccc(Cl)c(Cl)c1 | active
C[C@@H]1CN([C@@H](C)CO)C(=O)Cc2cc(NC(=O)Cc3cn(C)c4ccccc34)ccc2O[C@@H]1CN(C)Cc1ccc(-c2ccccc2)cc1 | active
C[C@H]1CN([C@@H](C)CO)C(=O)c2c(c3ccccc3n2C)-c2ccccc2CO[C@H]1CN(C)C(=O)Nc1ccc(-c2ccccc2)cc1 | active
Nc1ccn(C[C@@H](CO)OCP(=O)(O)O)c(=O)n1 | inactive
Cc1cc(-c2ccccc2)nc(SCc2ccccc2)c1C#N | active
C[C@H](CO)N1C[C@H](C)[C@H](CN(C)C(=O)Cc2ccccc2)OCCCC[C@H](C)Oc2ccc(NC(=O)CCC(F)(F)F)cc2C1=O | inactive
CNC(=O)N1CCN(Cc2cnn(C)c2)C[C@]2(CCCC(=O)N2)C1 | inactive
C[C@H](CO)N1C[C@H](C)[C@H](CN(C)C(=O)Nc2cccc3ccccc23)OCCCC[C@H](C)Oc2ccc(NS(=O)(=O)c3ccc(F)cc3)cc2C1=O | inactive
C[C@@H]1CCCCO[C@H](CN(C)C(=O)Nc2ccc(F)cc2)[C@@H](C)CN([C@@H](C)CO)C(=O)c2cc(NS(=O)(=O)c3ccc(F)cc3)ccc2O1 | active
C[C@@H]1CN([C@H](C)CO)C(=O)c2cc(NC(=O)CCN3CCOCC3)ccc2O[C@@H]1CN(C)C(=O)Nc1ccc2c(c1)OCO2 | inactive
C[C@@H]1CCCCO[C@@H](CN(C)S(=O)(=O)c2ccc(Cl)cc2)[C@@H](C)CN([C@@H](C)CO)C(=O)c2cc(NC(=O)Nc3ccc4c(c3)OCO4)ccc2O1 | inactive
C[C@H]1CCCCO[C@@H](CN(C)S(=O)(=O)c2ccc(F)cc2)[C@@H](C)CN([C@@H](C)CO)C(=O)c2cc(NC(=O)Nc3cccc4ccccc34)ccc2O1 | inactive
COc1ccc(CN(C)C[C@H]2Oc3c(NS(=O)(=O)c4c(C)noc4C)cccc3C(=O)N([C@H](C)CO)C[C@H]2C)cc1 | inactive
C[C@H](CO)N1C[C@H](C)[C@H](CN(C)Cc2ccc3c(c2)OCO3)OCCCC[C@H](C)Oc2ccc(NS(=O)(=O)c3ccc(Cl)cc3)cc2C1=O | inactive
O=C(O)CN1CCOC1=O | inactive
C[C@H]1CN([C@@H](C)CO)C(=O)c2cc(C#CCN(C)C)cnc2O[C@H]1CN(C)C(=O)c1cnccn1 | inactive
Cc1ccc(S(=O)(=O)Nc2cccc3c2O[C@H](CN(C)S(=O)(=O)c2ccccc2)[C@@H](C)CN([C@H](C)CO)C3=O)cc1 | inactive
COc1ccc([Si](C)(C)[C@H]2[C@H](CCOC(=O)NCCCCCC(=O)NO)O[C@@]3(C(=O)N(Cc4ccccc4)c4ccc(I)cc43)[C@@H]2C)cc1 | inactive
COc1ccc(NC(=O)Nc2cccc3c2O[C@H](CN(C)S(=O)(=O)c2cn(C)cn2)[C@H](C)CN([C@@H](C)CO)C3=O)cc1 | inactive
C[C@H]1CN([C@@H](C)CO)C(=O)CCCn2cc(nn2)CO[C@@H]1CN(C)S(=O)(=O)c1ccc(-n2cccn2)cc1 | inactive
COc1ccc(NC(=O)Nc2cccc3c2O[C@@H](CN(C)Cc2ccc(Oc4ccccc4)cc2)[C@@H](C)CN([C@@H](C)CO)C3=O)cc1 | active
Cc1ccc(S(=O)(=O)N(C)C[C@@H]2Oc3ccc(NC(=O)C4CC4)cc3C(=O)N([C@@H](C)CO)C[C@@H]2C)cc1 | inactive
C[C@@H]1CN([C@@H](C)CO)S(=O)(=O)c2ccc(Br)cc2O[C@H]1CN(C)Cc1ccc(-c2ccccc2)cc1 | inactive
Cc1ccc(S(=O)(=O)Nc2ccc3c(c2)C(=O)N([C@H](C)CO)C[C@H](C)[C@H](CN(C)S(=O)(=O)c2ccc(Cl)cc2)OCCCC[C@H](C)O3)cc1 | inactive
C[C@@H]1CN([C@@H](C)CO)C(=O)c2cc(NS(=O)(=O)c3ccc(Cl)cc3)ccc2O[C@H]1CN(C)Cc1ccc(C(F)(F)F)cc1 | inactive

Compound | cytotoxicity call
COCCNC(=O)C[C@@H]1CC[C@@H]2[C@H](COc3ccc(NC(=O)Nc4cccc(F)c4)cc3C(=O)N2C)O1 | inactive
Cc1ccc(S(=O)(=O)Nc2ccc3c(c2)C(=O)N([C@H](C)CO)C[C@H](C)[C@H](CN(C)Cc2ccc(Cl)c(Cl)c2)OCCCC[C@@H](C)O3)cc1 | active
C[C@@H]1CN([C@H](C)CO)C(=O)c2cc(C#CC3(O)CCCC3)cnc2O[C@@H]1CN(C)S(=O)(=O)c1ccc(F)cc1 | inactive
Cc1noc(C)c1S(=O)(=O)N(C)C[C@H]1Oc2ccc(NC(=O)NC(C)C)cc2CC(=O)N([C@H](C)CO)C[C@@H]1C | inactive
Cc1noc(C)c1NC(=O)Nc1ccc2c(c1)C(=O)N([C@H](C)CO)C[C@H](C)[C@@H](CN(C)S(=O)(=O)c1cn(C)cn1)O2 | inactive
Nc1ncnc2c([C@@H]3N[C@H](CO)[C@@H](O)[C@H]3O)c[nH]c12 | inactive
C[C@@H]1CN([C@@H](C)CO)C(=O)Cc2cc(NC(=O)Nc3ccc(C(F)(F)F)cc3)ccc2O[C@@H]1CN(C)C(=O)Nc1ccc(C(F)(F)F)cc1 | active
CO[C@H]1CN(C)C(=O)c2ccc(NC(=O)c3ccc(F)cc3)cc2OC[C@H](C)N(C(=O)CN(C)C)C[C@@H]1C | inactive
COCCCOc1ccnc(CS(=O)c2nc3ccccc3[n-]2)c1C.[Na+] (centres undefined) | inactive
C[C@@H]1CCCCO[C@@H](CN(C)Cc2ccc(C(F)(F)F)cc2)[C@@H](C)CN([C@@H](C)CO)C(=O)c2cc(NS(=O)(=O)c3cccs3)ccc2O1 | active
CNC[C@H]1Oc2cc(C#CC(C)(C)O)ccc2S(=O)(=O)N([C@H](C)CO)C[C@@H]1C | inactive
O=C(C[C@@H]1CC=CCC[C@@H](Cc2ccc(F)cc2)C(=O)OC[C@H](Cc2c[nH]c3ccccc23)NC1=O)N[C@H](CO)Cc1ccccc1 | active
C[C@@H]1CCCCO[C@H](CN(C)C(=O)CCCN(C)C)[C@H](C)CN([C@@H](C)CO)C(=O)c2cc(NC(=O)Nc3ccc(C(F)(F)F)cc3)ccc2O1 | inactive
c1ccc(-c2cc(-c3nc4ccccc4[nH]3)c3ccccc3n2)cc1 | inactive
C[C@@H]1CCCCO[C@H](CN(C)S(=O)(=O)c2cccs2)[C@@H](C)CN([C@@H](C)CO)C(=O)c2cc(NC(=O)NC3CCCCC3)ccc2O1 | inactive
CC(C)NC(=O)N(C)C[C@H]1Oc2ccc(NC(=O)Nc3ccc4c(c3)OCO4)cc2C(=O)N([C@H](C)CO)C[C@@H]1C | inactive
COc1ccc(C#Cc2ccc3c(c2)[C@H]2[C@H](CCN2C(=O)Nc2ccc(C(F)(F)F)cc2)[C@H](CO)N3C)cc1 | inactive
COc1ccc2c3c([nH]c2c1)[C@H](CO)N(C[C@]13CCN(CC1)CC1CCCC1)C(=O)Nc1cccc(c1)F | active
C[C@H](CO)N1C[C@H](C)[C@H](CN(C)S(=O)(=O)c2ccc(Oc3ccccc3)nc2)OCc2cnnn2CCCC1=O | inactive
O=C(C[C@H]1CC[C@@H]2[C@H](COC[C@@H](O)CN2C(=O)Nc2ccc(Cl)c(Cl)c2)O1)NCc1ccc(Cl)c(Cl)c1 | inactive
COCC(=O)N(C)C[C@H]1Oc2cc(C#C[C@@H](C)O)ccc2S(=O)(=O)N([C@@H](C)CO)C[C@H]1C | inactive
COc1ccccc1CNC(=O)C[C@@H]1CC[C@H]2[C@@H](COC[C@@H](O)CN2C(=O)Nc2ccc(F)cc2)O1 | inactive
C=CCC[C@H](Cc1ccc(F)cc1)C(=O)O[C@@H](CNC(=O)[C@@H](CC=C)CC(=O)N[C@H](CO)Cc1ccccc1)c1ccccc1 | inactive
C[C@@H]1CN([C@H](C)CO)C(=O)c2cc(NC(=O)Nc3ccccc3)ccc2O[C@@H]1CN(C)Cc1ccc(Oc2ccccc2)cc1 | active
